# Results: the antibiotic and cytotoxicity screens of Wong et al. (2023)
# Screen size: about 39,000 compounds; about 1,500 (3.8%) were called active. Only a selection was taken, and actives are over-represented in it overall.
# System: HSkMC (human skeletal muscle cells)
# Assay: cytotoxicity call (relative viability < 0.9)
# Conditions: 10 µM
row,Compound,cytotoxicity call
1,C[C@@H]1CN([C@H](C)CO)C(=O)c2cc(NC(=O)Nc3ccc(C(F)(F)F)cc3)ccc2O[C@@H]1CN(C)C(=O)Nc1ccccc1,inactive
2,C[C@@H]1CN([C@H](C)CO)C(=O)c2cc(NS(=O)(=O)c3cccs3)ccc2O[C@@H]1CN(C)Cc1ccc(Cl)c(Cl)c1,inactive
3,COc1ccc(NC(=O)Nc2ccc3c(c2)C(=O)N([C@@H](C)CO)C[C@@H](C)[C@@H](CN(C)Cc2ccc(C(=O)Nc4ccccc4N)cc2)O3)cc1,inactive
4,C[C@H](CO)N1C[C@H](C)[C@@H](CN(C)S(=O)(=O)c2ccc(Cl)cc2)Oc2c(NC(=O)Nc3ccc(C(F)(F)F)cc3)cccc2C1=O,inactive
5,C[C@@H]1CN([C@@H](C)CO)C(=O)c2cccc(NC(=O)c3cnccn3)c2O[C@@H]1CN(C)S(=O)(=O)c1ccccc1,inactive
6,C[C@@H]1CN([C@@H](C)CO)C(=O)Cc2cc(NC(=O)Nc3ccccc3)ccc2O[C@@H]1CN(C)Cc1ccc(-c2ccccc2)cc1,inactive
7,COc1ccc(S(=O)(=O)Nc2ccc3c(c2)CC(=O)N([C@@H](C)CO)C[C@H](C)[C@@H](CN(C)S(=O)(=O)c2ccc(OC)cc2)O3)cc1,inactive
8,CO[C@H]1CN(C)C(=O)c2cc(NC(=O)Nc3ccccc3F)ccc2OC[C@H](C)N(Cc2ccccc2C(=O)O)C[C@H]1C,inactive
9,Nc1ncccc1-c1nc2ccc(-c3ccccc3)nc2n1-c1ccc(C2(N)CCC2)cc1,active
10,Cc1noc(C)c1NC(=O)N(C)C[C@H]1OCCCC[C@@H](C)Oc2ccc(NC(=O)c3ccccc3)cc2C(=O)N([C@@H](C)CO)C[C@H]1C,inactive
11,C[C@@H]1CN([C@@H](C)CO)C(=O)Cc2cc(NC(=O)Nc3cccc4ccccc34)ccc2O[C@H]1CN(C)CC1CCCCC1,inactive
12,Cc1ccc(S(=O)(=O)Nc2ccc3c(c2)CC(=O)N([C@H](C)CO)C[C@H](C)[C@@H](CN(C)Cc2ccncc2)O3)cc1,inactive
13,C[C@@H]1CN([C@@H](C)CO)C(=O)Cc2cc(NC(=O)CCN3CCOCC3)ccc2O[C@H]1CN(C)C(=O)NC1CCCCC1,inactive
14,C[C@H]1CN([C@@H](C)CO)C(=O)c2cccc(NC(=O)Nc3cccc4ccccc34)c2O[C@@H]1CN(C)S(=O)(=O)c1cccs1,active
15,O=C(C[C@@H]1CC[C@@H]2NC[C@H](O)COC[C@H]2O1)NCCN1CCCCC1,inactive
16,C[C@H](CO)N1C[C@H](C)[C@H](CN(C)Cc2ccc(Cl)c(Cl)c2)Oc2ccc(NS(=O)(=O)c3ccc(Cl)cc3)cc2C1=O,active
17,Cc1ccc(S(=O)(=O)Nc2cccc3c2O[C@H](CN(C)C(=O)Nc2cccc4ccccc24)[C@@H](C)CN([C@@H](C)CO)C3=O)cc1,active
18,Cc1noc(C)c1S(=O)(=O)N(C)C[C@@H]1Oc2c(NC(=O)c3cnccn3)cccc2C(=O)N([C@H](C)CO)C[C@@H]1C,inactive
19,COc1ccc(NC(=O)N(C)C[C@H]2Oc3c(NS(C)(=O)=O)cccc3C(=O)N([C@H](C)CO)C[C@@H]2C)cc1,inactive

row,Compound,cytotoxicity call
1,C[C@@H]1CN([C@@H](C)CO)C(=O)c2cc(NC(=O)Nc3ccc(C(F)(F)F)cc3)ccc2O[C@@H](C)CCCCO[C@@H]1CN(C)Cc1ccccc1,inactive
2,C[C@@H]1CCCCO[C@H](CN(C)Cc2ccc(C(F)(F)F)cc2)[C@H](C)CN([C@H](C)CO)C(=O)c2cc(NS(=O)(=O)c3cccs3)ccc2O1,inactive
3,CN(C)CC#Cc1ccc([C@H]2[C@@H](CO)N3CCCCN(C(=O)CN(C)C)C[C@@H]23)cc1,inactive
4,C[C@H](CO)N1C[C@H](C)[C@H](CN(C)S(=O)(=O)c2cn(C)cn2)Oc2ccc(NC(=O)CCCCCC(=O)Nc3ccccc3N)cc2C1=O,inactive
5,C[C@H]1CCCCO[C@H](CN(C)C(=O)Nc2ccc(C(F)(F)F)cc2)[C@@H](C)CN([C@@H](C)CO)C(=O)c2cc(NC(=O)Nc3ccc(C(F)(F)F)cc3)ccc2O1,inactive
6,C[C@H]1CN([C@@H](C)CO)C(=O)c2cccc(NC(=O)Nc3ccc(C(F)(F)F)cc3)c2O[C@H]1CN(C)Cc1ccc(Oc2ccccc2)cc1,active
7,O=C1OC2(c3ccc(O)cc3Oc3cc(O)ccc32)c2ccccc21,inactive
8,C[C@H](CO)N1C[C@H](C)[C@@H](CN(C)C(=O)Nc2ccc3c(c2)OCO3)Oc2c(NC(=O)C3CC3)cccc2C1=O,inactive
9,C[C@H](CO)N1C[C@H](C)[C@H](CN(C)Cc2ccc(-c3ccccc3)cc2)Oc2ccc(NC(=O)Nc3ccccc3)cc2C1=O,inactive
10,C[C@H]1CCCCO[C@H](CN(C)C(=O)Cc2ccccc2)[C@@H](C)CN([C@@H](C)CO)C(=O)c2cc(NS(=O)(=O)c3ccc(Cl)cc3)ccc2O1,active
11,C[C@@H]1CN([C@H](C)CO)C(=O)Cc2cc(NC(=O)Cc3cn(C)c4ccccc34)ccc2O[C@H]1CN(C)Cc1ccc(-c2ccccc2)cc1,active
12,COc1ccc(NC(=O)Nc2ccc3c(c2)C(=O)N([C@@H](C)CO)C[C@H](C)[C@H](CN(C)Cc2ccc(C(F)(F)F)cc2)O3)cc1,inactive
13,C[C@@H]1CN([C@H](C)CO)C(=O)c2cc(NC(=O)Nc3ccc(C(F)(F)F)cc3)ccc2O[C@@H](C)CCCCO[C@H]1CN(C)Cc1ccc(C(=O)O)cc1,inactive
14,CO[C@@H]1CN(C)C(=O)c2ccc(NC(=O)CN(C)C)cc2OC[C@@H](C)N(C(=O)c2ccncc2)C[C@H]1C,inactive
15,COc1ccccc1C#Cc1ccc2c(c1)O[C@H](CN(C)Cc1cccnc1)[C@@H](C)CN([C@H](C)CO)S2(=O)=O,inactive
16,C[C@H]1CN([C@@H](C)CO)C(=O)c2cc(NS(=O)(=O)c3cn(C)cn3)ccc2O[C@H]1CN(C)S(C)(=O)=O,inactive
17,C[C@@H]1CN([C@@H](C)CO)C(=O)c2cc(NC(=O)NC3CCCCC3)ccc2O[C@@H](C)CCCCO[C@H]1CN(C)C(=O)Nc1ccc2c(c1)OCO2,active
18,C[C@@H]1CCCCO[C@@H](CN(C)C(=O)C2CCCCC2)[C@H](C)CN([C@H](C)CO)C(=O)c2cc(NC(=O)Nc3ccc4c(c3)OCO4)ccc2O1,inactive
19,C[C@H](CO)N1C[C@H](C)[C@H](CN(C)Cc2ccc(Cl)c(Cl)c2)OCCCC[C@H](C)Oc2ccc(NC(=O)NC3CCCCC3)cc2C1=O,inactive
